Screening results: PubChem, National Center for Advancing Translational Sciences (NCATS)
IL-1B inflam inh – qHTS for Inhibitors of Inflammasome Signaling: IL-1-beta AlphaLISA Primary Screen; THP-1 LPS/ATP IL-1B secretion, AlphaLISA, 16 h; hits give low values; activity change, % at 57.5 µM; actives 4.7% (n = 360,000); in the data active means activity change below about -50%; inconclusive means mostly about -30% to -49%
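Secreted IL-1B measured by AlphaLISA bead assay after 16 h compound exposure of THP-1 cells; compounds (final up to 57.5 uM) added 1 h before LPS (250 ng/mL) and ATP (1.25 mM) stimulation; lower signal means less secretion.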
HT1080NT lethal – qHTS for induction of synthetic lethality in tumor cells producing 2HG: qHTS for the HT-1080-NT fibrosarcoma cell line. HT-1080-NT fibrosarcoma viability, CellTiter-Glo ATP luminescence, 48 h. Potency, µM (doses to about 46.1 µM), actives largely listed as cytotoxic. actives 1.6% (n = 360,000). AID 686970, 2013;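 further: NT is the 2HG producing partner of a matched IDH1 knockdown line; nearly all actives have a fitted effect of over 55% in size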
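Compounds were tested in concentration-response format on HT-1080-NT cells for 48 hours at 37 degrees C. Cell viability came from CellTiter-Glo luminescence; curves were classified by r2, response magnitude and activity.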
HT1080 IDH1KD tx – qHTS for induction of synthetic lethality in tumor cells producing 2HG: qHTS for the HT-1080-IDH1KD cell line; HT-1080 IDH1 knockdown viability, ATP luminescence, 48 h; Potency, µM (titrated, usually from 46.1 µM), hits mostly cytotoxic; actives 2% (n = 360,000); AID 686971, 2013
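HT-1080-IDH1KD cells (IDH1 knocked down), 750/well in RPMI with 5% FBS, treated with compound 48 h at 37 degrees C. Viability by CellTiter-Glo luminescence, normalised to DMSO and no-cell wells; concentration-response curves classed.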
DT40 TDP1 no CPT – qHTS for Inhibitors of human tyrosyl-DNA phosphodiesterase 1 (TDP1): qHTS in cells in absence of CPT | DT40 Tdp1-/- hTDP1 cells, no CPT, ATP luminescence, 48 h | Potency, µM (highest dose often 46.2 µM), actives largely listed as inhibitors | actives 15% (n = 420,000) | AID 686978, 2013; further: nearly all actives have a fitted effect of over 55% in size
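Camptothecin absent (DMSO only). Human TDP1-complemented DT40 knockout cells, 400 cells/well, 37 °C for minimum 48 hr; ATP measured via CellTiter-Glo, 30 min dark incubation, luminescence.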
DT40 TDP1 CPT – qHTS for Inhibitors of human tyrosyl-DNA phosphodiesterase 1 (TDP1): qHTS in cells in presence of CPT; chicken DT40 Tdp1-/-;hTDP1 cells + 20 nM CPT, ATP luminescence, 48 h; Potency, µM (top dose mostly 46.2 µM), actives largely listed as inhibitors; actives 12% (n = 420,000); further: nearly all actives have a fitted effect of over 55% in size
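Chicken DT40 Tdp1-/- cells stably complemented with human TDP1 were seeded at 400 cells/well in medium containing 20 nM camptothecin, exposed to pin-transferred compounds, and grown at 37 °C for at least 48 hr. Viability was read as ATP luminescence.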
Hits are given with their value; – = inactive; ? = inconclusive; · = not tested or not shown; [ ] = another dose, or the depositor's remark. Most compounds without a hit are left out; they make up all but 19% or so of the library. Unless noted, the call rests on the fitted dose curve; in most records, active means well fitted curve in the direction sought with a large enough effect; inconclusive means small, poorly fitted or top-dose-only effect, or another doubt; inactive means no such curve, though single readings can be large; an effect the other way counts as inactive or inconclusive.

SMILES	IL-1B inflam inh	HT1080NT lethal	HT1080 IDH1KD tx	DT40 TDP1 no CPT	DT40 TDP1 CPT
O=C(N/N=C/c1c(-c2ccccc2)[nH]c2ccccc12)c1cccnc1	?	–	?	3.3µM	6.5µM
O=C(CN1CCOCC1)NN=Cc1ccc([N+](=O)[O-])o1	–	–	?	?	21µM
COc1cccc(Cl)c1NC(=O)N1CCc2c([nH]c3ccccc23)C1C(F)(F)F (stereo not given)	–	21µM	?	?	–
CC(C)CC(Nc1ncnc2scc(-c3ccccc3)c12)C(=O)O (stereo not given)	–	–	–	–	–
O=C(CN1C(=O)c2cccnc2Oc2ccc(Cl)cc21)NCCCN1CCCCC1	·	·	·	–	–
Cc1ccc(O)c(NC(=S)NC(=O)c2ccccc2Cl)c1	-58.1	?	?	?	?
O=C(CCSC1=NCCCN1)c1ccc(F)cc1	–	–	–	2.9µM	1.8µM
COc1cccc2c1OCC([C@@H]1C[C@H]3CN(Cc4cccc(Cl)c4)C(=O)[C@]34CCCN14)=C2	-61	–	–	?	16µM
CCOC(=O)c1c2c3c(c(Cl)ccc3[nH]c1=O)C(=O)c1ccccc1-2	-85	–	–	?	–
Cc1ccc(C(=O)NC(=S)Nc2cccc(-c3nc4ccccc4s3)c2)cc1	–	–	–	–	?
Cc1cc(C)cc(NC(=O)Nc2ccc(NC(=O)c3ccccc3O)cc2)c1	–	?	–	21µM	?
COc1ccc(CN2CC(C(=O)NCc3cccc(OC)c3)CC2=O)cc1 (stereo not given)	–	–	–	–	–
Cc1ccc(S(=O)(=O)NN=Cc2ccccc2Cl)cc1	–	–	–	?	23.1µM
O=C(NCc1ccccn1)[C@@H]1CCCN1C(=O)[C@@H]1CCCN1	–	–	–	–	–
CCNC(=S)N/N=C/c1cc(Br)cc(Br)c1OC	–	4.5µM	4µM	6.5µM	5.2µM
CC(=O)C1C(c2cccc(F)c2)c2c(n[nH]c2C)CC1(C)O (stereo not given)	–	–	–	–	–
CN1CCN(C(=O)c2ccc3c(=O)n(Cc4ccc5c(c4)OCO5)c(=S)[nH]c3c2)CC1	·	–	–	12.6µM	22.4µM
N#CC(C#N)=CC1=C2OC(c3ccccc3)=CC(c3ccccc3)=C2CCC1	–	–	–	13µM	26µM
CCOc1ccc(-c2cc3nc(C4CCN(C(=O)OC(C)(C)C)CC4)c(C(=O)Nc4cccc(C(F)(F)F)c4)cn3n2)cc1	·	·	·	?	16µM
O=C(c1cc(C(F)(F)F)cc(C(F)(F)F)c1)N1CCC2(CC1)CN(c1ccccc1)C2	·	·	·	13µM	?
CCCN1C(=O)c2[nH]nc(-c3ccccc3O)c2C1c1ccc(OCc2ccccc2)c(OC)c1 (stereo not given)	·	·	·	16µM	16µM
Clc1cc(Br)ccc1NCc1cccnc1	–	–	–	–	?
O=C(OC1CC2CC1[C@H]1CCCCN1C2=O)N1CCC(c2ccccc2)CC1 (stereo not given in full)	–	–	–	16.4µM	?
CN(C)c1ccc(P(=O)(COc2ccc([N+](=O)[O-])cc2)c2ccc(N(C)C)cc2)cc1	–	?	?	20.6µM	?
Cc1ccc(OCCC(=O)NNC(=O)c2nn(C)c(=O)c3ccccc23)cc1	–	–	–	–	?
SMILES	IL-1B inflam inh	HT1080NT lethal	HT1080 IDH1KD tx	DT40 TDP1 no CPT	DT40 TDP1 CPT
COc1ccc(-c2c3c(cc(C)[n+]2[O-])oc2ccc(OC)cc23)cc1	?	–	–	?	26µM
CCOC(=O)C1(CCOc2ccccc2)CCN(Cc2ccc(OC)c(O)c2)CC1	-52	–	–	?	16µM
O=C(NCc1ccccc1Cl)C(=O)NCC(c1cccs1)S(=O)(=O)c1ccccc1 (stereo not given)	·	·	·	18.4µM	14.6µM
COc1cccc(C(=O)NC2CCCC2)c1	–	–	–	–	–
CCCCCCN1CC(=O)N2Cc3[nH]c4ccccc4c3C[C@H]2C1=O	-58.4	–	–	?	–
S=C1N(c2ccccc2)CN(CCN2CCOCC2)CN1c1ccccc1	–	–	–	–	–
O=C(CCCCCN1C(=O)c2ccccc2C1=O)Oc1ccc2c3c(c(=O)oc2c1)CCC3	–	–	–	–	–
COc1cc(NC(=O)c2c(-c3ccc(C)cc3)nnc3ccccc23)cc(OC)c1OC	·	·	·	–	–
COc1ccc(S(=O)(=O)N(Cc2ccco2)Cc2cc3ccccc3[nH]c2=O)cc1	–	–	–	?	?
O=C(Cn1c(=O)oc2ccccc21)N1CCOCC1	–	–	–	–	–
CN(C(=O)CSc1nnc(-c2ccco2)n1C)C1CCCCC1	–	–	–	–	–
CCc1nc2ccc(C(=O)NCCCn3ccnc3)cn2c1N(CC)CCN(C)C	–	–	–	–	–
Cn1c2c(c(=O)n(C)c1=O)C(c1ccccc1Cl)C(C#N)=C(N)O2 (stereo not given)	–	–	–	–	–
CCc1cccc(NC(=O)CC(c2ccc(OC)cc2)N2Cc3ccccc3C2=O)c1 (stereo not given)	·	·	·	16µM	21µM
Cc1cc(C)c2c(-n3cccc3)nn(CC#N)c2n1	–	–	–	–	–
O=C(NC(=S)NCc1cccnc1)c1ccc([N+](=O)[O-])cc1	–	–	–	–	–
Cc1cc(C(=O)CN2C(=O)C(=O)N(C3CCCC3)C2=O)c(C)n1CCc1ccc(F)cc1	–	–	–	?	18µM
COc1ccc(C2c3c(n(C)c4ccccc34)C(=O)N2CC(=O)Nc2ccc(F)cc2)cc1 (stereo not given)	·	·	·	–	–
COc1cc2oc(=O)cc(-c3ccc(-c4ccc(C#N)cc4)cc3)c2c(OC)c1OC	–	–	–	8.2µM	7.31µM
COc1ccccc1NC(=O)c1c(NCc2ccc(OC)c(OC)c2OC)sc2c1CCC2	·	·	·	23µM	?
CCOCCCNC(=O)c1c(NC(=O)c2cc(=O)c3ccccc3o2)sc2c1CCC2	·	·	·	–	–
CCc1ccc(NC(=O)C2CCN(c3nnc(-n4c(C)ccc4C)s3)CC2)cc1	·	·	·	23µM	16µM
COc1ccc(CNC(=O)CNS(=O)(=O)c2ccc(Cl)cc2)cc1	–	–	–	–	–
COc1ccccc1/C=C/C(=O)Nc1cccnc1Cl	-55	–	–	–	–
Nc1c(-c2nc(-c3ccccc3)no2)nnn1CC(=O)Nc1ccccc1	·	·	·	–	–
COc1cc(Cl)c(CN2CCCC(CO)(Cc3cccc(Cl)c3)C2)cc1OC (stereo not given)	–	–	–	?	18.4µM
O=C(NCc1nc2ccccc2[nH]1)C1=C[C@@H](c2ccc(C(F)(F)F)cc2)C[C@@H](OCc2ccc(CO)cc2)O1	–	?	?	18µM	?
CC(C)C1C(=O)N(Cc2cn(Cc3ccco3)nn2)CCS(=O)(=O)N1Cc1ccc(-c2ccc(F)nc2)cc1 (stereo not given)	–	–	–	–	–
